# Data from the supplement of paper PMC9477273.
# Test system: DRIVER-selected RNA biosensor (aptazyme) pool
# Test: maximum fold change of ribozyme cleavage across biosensor pool versus no-compound control; higher = stronger biosensor response (ligand inhibits cleavage)
# Settings: 10 µM
# Experimental: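 CleaveSeq: a pool of resynthesized hammerhead-ribozyme RNA biosensors (sTRSV scaffold with randomized loops, 1,730 sequences) was T7-transcribed at 37 °C for 15-30 min with a single compound at 10 µM. Cleaved and uncleaved products were counted by NGS, and fold change of cleavage was computed against the DMSO-only condition. The value is the maximum fold change of cleavage over all biosensors in the pool. About 255 compounds were tested individually.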
row,SMILES,maximum fold change
1,Cc1cc(NC(=O)CSc2nnc(-c3ccc(C)c(C)c3)o2)no1,2.25
2,Cc1cc2cc(CNC(=O)C3CCCC3)ccc2[nH]1,5.24
3,Cc1ccc(NC(=O)c2cc3c(=O)oc4ccccc4c3s2)nc1,6.76
4,COc1ccccc1OCCCn1cccc1/C=C1\C(=N)N2N=C(N3CCOCC3)SC2=NC1=O,2.03
5,Cc1nn2c(-c3ccco3)nnc2c2ccccc12,8.73
6,N=C1/C(=C\c2ccc(Br)cc2)C(=O)N=C2SC(N3CCOCC3)=NN12,2.79
7,O=C1C2CC=C(Cl)CC2C(=O)N1CCO (stereo not given),3.4
8,CC(C)CC(NC(=O)/C(=C/c1ccco1)NC(=O)c1ccc(Br)o1)C(=O)O (stereo not given),1.98
9,CC(C)CN(CC(C)C)c1nnc(NC(=O)NCc2ccco2)s1,2.36
10,COc1cccc(/C=N/NC(=N)N)c1O,5.16
11,CCCCNCc1c(C(=O)O)c(C)n(Cc2cc(C)ccc2C)c1C,2.79
12,COc1ccc(S(=O)(=O)Nc2cccnc2)cc1,2.43
13,CS(=O)(=O)c1ccc2nc(NC(=O)c3cc4ccccc4o3)sc2c1,7.28
14,COCCN1C(=O)c2ccccc2C(C(=O)N2CCC(C)CC2)C1c1cn(C)c2ccccc12 (stereo not given),4.72
15,Cc1cccc(CNCc2c(C(=O)O)c(C)n(Cc3c(F)cccc3Cl)c2C)c1,1.89
16,N/C(=N\OC(=O)N1CCOCC1)c1cccnc1,3.37
17,COc1ccccc1OCC(O)Cn1c[n+](C)c2cc(C)c(C)cc21 (stereo not given),3.47
18,Cc1ccc2[nH]c(=O)c3cc(C(=O)NCCCN(C)Cc4ccccc4)sc3c2c1,7.38
19,Cc1ccc(CS(=O)Cc2ccc(C(=O)NC(C)C)o2)cc1 (stereo not given),1.84
20,COCCNC(=O)C1c2ccccc2C(=O)N(CCOC)C1c1c[nH]c2ccccc12 (stereo not given),2.7

row,SMILES,maximum fold change
1,COc1cccc(-c2nc3sc4c(c3c(=O)n2CC(=O)NC2CCCCC2)CCCC4)c1,1.74
2,Cc1c(CNC2CCCc3ccccc32)c(C(=O)O)c(C)n1Cc1ccc(F)cc1 (stereo not given),2.39
3,C=CCNC(=O)c1c(C)c(C(=O)OCC)n(C)c1C,2.81
4,CC(=O)N1N=C(c2c(-c3ccccc3)c3cc(Cl)ccc3[nH]c2=O)CC1c1ccco1 (stereo not given),6.87
5,COc1cccc(/C=C(\C#N)c2nc3ccccc3[nH]2)c1O,11.2
6,N#C/C(=Cc1c(Oc2ccccc2Cl)nc2n(c1=O)cccc2)/c1nc2c([nH]1)cccc2,7.4
7,COCCN1C(=O)c2[nH]nc(-c3ccccc3O)c2C1c1ccccc1 (stereo not given),3.01
8,O=c1oc2cc(O)ccc2c2ccccc12,2.57
9,COc1ccc2nc3oc(C(=O)NCCCN4CCC(Cc5ccccc5)CC4)cc3cc2c1,5.98
10,CCOc1cc(C(=O)C(=O)c2ccc(OC)c(OCC)c2)ccc1OC,2.92
11,CC1=C(C(=O)NCCC2=CCCCC2)C2(CCC(C)CC2)OC1=O (stereo not given),2.79
12,CCN(Cc1ccccc1)Cc1csc(C)c1C,3.07
13,CCOc1ccc(CCNC2=NS(=O)(=O)C(c3ccc(C)cc3)=C2C)cc1OCC,3.71
14,Cc1ccccc1-c1nc(CS(=O)(=O)CC(=O)N2CCN(Cc3ccccc3)CC2)c(C)o1,3.66
15,OCCCN/C=C/1C(=O)CC(CC1=O)c1ccc(cc1)OC (stereo not given),1.74
16,CCOc1ccc2c(c1)[N+](C)=C(/C=C/c1ccc(C(=O)OC)cc1)C2(C)C,2.67
17,COc1ccc(CCn2c(SCC(=O)Nc3cc(C)n[nH]3)nc3ncccc3c2=O)cc1OC,11.2
18,COc1cc(OC)c(OC)cc1/C=C1N=C(c2ccco2)OC1=O,2.19
19,Cc1ccc(-c2noc(CCC(=O)Nc3cc(C)ccn3)n2)cc1,2.17
20,CC1(C)CC(=O)C(=Cc2c[nH]c3ccccc23)C(=O)C1,2.44
